The target of the first assay is ZBTB9. The assay is described as follows: pooled miR-30 sensor sort-seq; sequence = guide strand. The settings on record: shRNA.
TAACACTGCTTTATGAGCCCTA returned a sensor-assay potency score (higher = more potent) of -0.401. Sequence TGAGCACTGATCTACTACCTGC registered a sensor-assay potency score (higher = more potent) of -0.24.

Take TTAATGTAGAAGATTTTGGGGG: the sensor-assay potency score (higher = more potent) was -0.261. With TAAAACATTTACCACTGTCTTT, the sensor-assay potency score (higher = more potent) was -1.1. On the same count and under the same terms, for TTTTGCTCTAACTCTTCTCTCA the value was -0.273; for TAAATAATTGAAAATCTGGTTT, -0.887.

Regarding TTAAGCTGTAAATCAAATGTAT, the sensor-assay potency score (higher = more potent) is -0.457.

TTTCTGAGCACTGATCTACTAC: the sensor-assay potency score (higher = more potent) was -0.637. The same measure, in the same setting: for TTGAGTTTCCACATCTGCCAGG the value was -0.504. Consider TCGGCTTCAATGACACTCGGTA, for which the sensor-assay potency score (higher = more potent) was -0.397. On the same count and under the same terms, for TAATTCTCTAAGAATTTCTGAG the value was -0.361; for TTTAAGTAACTGCAAGTCCCAC, -0.539.

The next assay addresses ZC3H13. The assay is described as above. The following applies: shRNA.
TTCATTTCTATAGCGCTTCTTT gave a sensor-assay potency score (higher = more potent) of -0.352. The same measure, in the same setting: under TATTCCAACATCATCCTCTTTC stands 0.216; under TTCTCGGATCTCTTCTCGCTTT, -0.478; under TTTTGATCTAACCACTTCTGGT, -0.785. The same measure, in the same setting: for TTGTTCTTCATTCTTTCTCTAA the value was -0.618.

TTGGATTCCTATCTTCTCGGAT: the sensor-assay potency score (higher = more potent) is 0.12. On the same count and under the same terms, under TTGAACTCTCTTTCCTTTCTGG stands 0.745. The same measure, in the same setting: for TATAATTGCTGCTATAACCTTT the value was -0.316; for TTTCAGGATAGCTACTTCGAGT, -1.23; for TTGATCTAACCACTTCTGGTGA, -0.291.

Sequence TTGAGGTCGTACAACTTGGCTC returned a sensor-assay potency score (higher = more potent) of -0.282. The same measure, in the same setting: for TAGACTTTCTTAGAGAAGGTGA the value was 0.611.

Another assay has as its target ZDHHC14. The description is as above. The following applies: shRNA.
On to TTGATGATGACTTCTTTGGTTC, for which the sensor-assay potency score (higher = more potent) is -0.541. Same read-out and setting: under TTGGAGCTGATCAAGTAGGTGT stands 0.206; under TTTGCGATATCTATTTGCCTTT, -0.604. Same read-out and setting: under TTAGGAATCCTGTTTGCTGTGA stands 0.039. Same read-out and setting: under TTACCTCTTTTATTTGACCAGG stands -0.803; under TTACAGAAGAACTTGTTTCTTC, 0.472. Sequence TAGTAGCATAACACATAAGTGC returned a sensor-assay potency score (higher = more potent) of -0.719.

As to TTTGTTGTCTGGTTGGAGCTGA, the sensor-assay potency score (higher = more potent) came out at 0.539. The same measure, in the same setting: under TTGCAGTCTGGCCACAAGCGTC stands -1.44.

TTGGTCGCACATGTCACTCTGT: the sensor-assay potency score (higher = more potent) is 0.506.

The target of the next assay is ZDHHC20. The assay is described as above. The following applies: shRNA.
Take TTGTAACAGAAGCTTGTTCTGG: the sensor-assay potency score (higher = more potent) is -0.283.

Turning to TTGGACAAGTAGAACTCTTTGG, the sensor-assay potency score (higher = more potent) is -0.323.

For TTATAAAGTACTCTAAAACTGT, the sensor-assay potency score (higher = more potent) was -0.589.

On to TTGTTGTCTTTCTTGGCTGAAT, for which the sensor-assay potency score (higher = more potent) was -1.21. Still for that read-out and setting: under TTTCTTGTTGTCTTTCTTGGCT stands -0.0932.

The values are drawn from the OligoGym collection.
Further: reference of the scale not given here.
